# Pf growth 48h: Primary qHTS for delayed death inhibitors of the malarial parasite plastid, 48 hour incubation. Potency, µM (top dose mostly 28.7 µM), inactives show top-dose activity change, negative = inhibition, hits mostly inhibitors. 5.9% of 310,000 active. P. falciparum luciferase growth in erythrocytes, 48 h; further: potency means the concentration at half of the fitted maximal effect; on the % scale 0 is the no-effect control and ±100 the full control effect
#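 First compound was added to culture medium, then infected red cells at 0.1% parasitemia and 2% hematocrit (final). After incubation at 37 C under 5% CO2, luciferase detection reagent was dispensed and light output recorded.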
# CHX counter: Cycloheximide Counterscreen for Small Molecule Inhibitors of Shiga Toxin; cell reporter, cycloheximide protein synthesis inhibition counterscreen; max response, %; 12% of 300,000 active; AID 2314, 2010; in the data active means max response mostly above about 13%, no sharp cut-off; inactive means mostly below about 14%; further: read at 38.3 µM for the half of the compounds with a filed dose; 0% is about no effect
# Shiga toxin inh: A qHTS for Small Molecule Inhibitors of Shiga Toxin. Vero cells, Shiga toxin protein synthesis inhibition reporter. inhibition, % at 38.7 µM. 9.2% of 290,000 active. AID 2315, 2010; in the data active means inhibition mostly above about 28%, no sharp cut-off; inactive means mostly below about 43%; further: 0% is about no effect
# HCMV inh: qHTS Assay for inhibitors of the human cytomegalovirus (HCMV). HFF cells, HCMV-luciferase reporter, 72 h; active compounds read low. activity change, negative = inhibition, % at 57.5 µM. 4.5% of 410,000 active. AID 1259415, 2018; in the data active means activity change below about -60%; inconclusive means no clear call, values can overlap the other calls; inactive means above about -39%; further: on the % scale 0 is the no-effect control and ±100 the full control effect
#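 Two-dose cell screen: HFF monolayers treated with compounds and infected with luciferase-expressing HCMV at 1 PFU/cell, 72 h at 37C, then lysed for luciferase measurement.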
# Pf growth 96h: Primary qHTS for delayed death inhibitors of the malarial parasite plastid, 96 hour incubation; P. falciparum luciferase reporter growth, 96 h; Potency, µM (titrated, usually from 28.7 µM), without a hit: top-dose activity change, negative = inhibition, actives largely listed as inhibitors; 6.9% of 320,000 active; AID 504834, 2011; further: potency means the concentration at half of the fitted maximal effect; on the % scale 0 is the no-effect control and ±100 the full control effect
#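 Compounds incubated with erythrocytes infected by luciferase-expressing P. falciparum (2% hematocrit, 0.05% parasitemia final) for 96 hours, 37 C in 5% CO2. Growth inhibition scored as decreased luciferase luminescence.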
# Numbers without * were called inactive; i = inactive; ? = inconclusive; . = no result shown; + = active, no number; ! = repeats disagree; [ ] = another dose, or the depositor's remark. In the library only some 20% were active in any assay of this set; here they are far more common. Unless noted, the call rests on the fitted dose curve; in most records, active means well fitted inhibition curve with a large enough effect; inconclusive means small, poorly fitted or top-dose-only effect, or another doubt; inactive means no such curve, though single readings can be large or run the other way.
SMILES,Pf growth 48h,CHX counter,Shiga toxin inh,HCMV inh,Pf growth 96h
COc1ccc(C(=O)NCC2(c3ccc(OC)c(OC)c3)CCCC2)c(OC)c1,12µM*,-1,-8,41,?
O=C(Nc1ccccc1)C1=C[C@@H](c2ccc3c(c2)OCO3)C[C@@H](OCCCCO)O1,.,.,.,-3,.
FC(F)(F)c1ccc2c(c1)N(CCCN1CCN(CCCl)CC1)c1ccccc1S2,9.3µM*,-3,26,-73*,.
Cc1ccnc(SCc2ccc([N+](=O)[O-])cc2)n1,80%,17*,46,20,?
Cc1ccnc2nc(C(=O)OCC(=O)Nc3ccc4c(c3)OCCO4)nn12,.,.,.,-8,.
CCCCn1c(N)c(NCC)c(=O)[nH]c1=O,11%,-4,-4,3,12%
CCC(=O)N1CCc2cc(S(=O)(=O)NCCC(=O)Nc3cc(C)ccc3OC)ccc21,.,.,.,3,.
CC(=O)CCc1ccccc1,?,.,.,14,23%
CNC(=O)C[C@H]1C(=O)N(c2ccccc2)C[C@@H]1CSC,.,.,.,-1,.
S=c1[nH]cc(-c2ccc(Cl)cc2)n1Cc1ccccc1,-18%,14*,13,-24,-30%
O=C(Nc1cccnc1N1CCOCC1)c1cc2ccccc2oc1=O,-5%,26*,47*,-8,-16%
CCC(=O)n1nc(-c2ccco2)nc1N,-12%,-2,37,-12,118%
Cc1cccc(C)c1NC(=O)C(c1cccs1)N(Cc1ccco1)C(=O)Cn1nnc2ccccc21 (stereo not given),6.6µM*,-3,1,?,.
CCCC(=O)c1ccc(N2CCCCC2)c(F)c1,38%,47*,94*,-38,3%
COc1ccccc1/C=C/C(=O)NCC(=O)N=Nc1c(O)[nH]c2ccccc12,-6%,-4,7,-13,42%
CCOC(=O)c1snc(C(=O)NC2CCCCC2)c1N,90%,24*,161*,48,.
c1ccc(-c2nc(NCC3CCCO3)c3oc4ccccc4c3n2)cc1 (stereo not given),.,-4,1,-2,15µM*
CC(C)Oc1ccccc1Oc1ccc2c(-c3ccccn3)noc2n1,.,.,.,-5,.
O=C(Nc1ccccc1C(F)(F)F)N1CCC2(CC1)Oc1ccccc1C(=O)N2Cc1ccccc1F,.,.,.,-74*,.
Cc1ccccc1-c1nc2ccccc2c(=O)n1C1CCS(=O)(=O)C1 (stereo not given),9%,2,-10,-33,.
COC(=O)Cc1ccc(NC(=S)NNC(=O)C2CC2)cc1,12%,-4,-23,30,10%
CCOC(=O)c1c(C)nc(C)c(C(=O)OCC)c1-c1ccc(OC)cc1,?,4,15,-11,?
Cc1ccc(C(=O)Nc2ccc(S(=O)(=O)N(Cc3ccccc3)c3ccccc3)cc2)cc1,.,.,.,-18,.
COc1cccc(NC(=O)N2CCCC(C(=O)NC3CCCCC3C)C2)c1 (stereo not given),-17%,-3,27,-37,22%
Cc1ccc(-c2nnn3c2nc(NC(C)C)c2ccccc23)cc1,?,14*,20,24,16%
SMILES,Pf growth 48h,CHX counter,Shiga toxin inh,HCMV inh,Pf growth 96h
CCC1CCCCN1CCCNC(=O)C1CCN(S(=O)(=O)N2CCC3(CC2)OCCO3)CC1 (stereo not given),17%,-2,-5,19,?
Fc1cccc(/C=N/Nc2ccccn2)c1,278%,56*,81*,81,172%
Cc1cc(C)c(S(=O)(=O)N2CCN(C(=O)CCOc3ccccc3C)CC2)c(C)c1,13µM*,.,.,-13,?
Nc1c(C(=O)Nc2ccccc2)nnn1-c1ccc2c(c1)OCCO2,76%,34*,74*,-28,-2%
COc1ccc(N(C)C(=O)C2CCN(S(=O)(=O)c3cccc4nonc34)CC2)c(OC)c1,?,-4,-5,-61*,9.3µM*
CCS(=O)(=O)C1=NN2C(=N)/C(=C\c3ccc(OS(=O)(=O)c4ccccc4)c(OC)c3)C(=O)N=C2S1,?,11,8,.,9.3µM*
COc1ccc(C2(CNC(=O)/C=C/c3ccco3)CCCC2)cc1OC,6.6µM*,-1,42,27,?
CCCS(=O)(=O)N1CCC(C(=O)NCCCOC)CC1,14%,-3,-12,26,59%
COc1ccc2c(C)cc(Sc3nnnn3-c3ccccc3)nc2c1,-30%,-7,-14,-101*,?
O=C1OCCC1Sc1nnc(-c2ccc(F)cc2)n1Cc1ccccc1 (stereo not given),16%,-5,-3,-34,-13%
Cc1ccc(C)c(Cn2c3ccccc3c3cnn(CC(=O)NCc4ccccn4)c(=O)c32)c1,?,-9,-9,-19,12µM*
CC(=O)c1cccc(OCc2cc(C(=O)NCCC3=CCCCC3)no2)c1,17%,42*,101*,30,-2%
CCCN1C[C@H](CSC)C[C@@H]2c3cccc4[nH]cc(c34)C[C@H]21,?,-3,-10,?,10µM*
CCCn1c(Sc2nnnn2-c2ccccc2)n[nH]c1=O,32%,2,-3,-106*,0%
CCOC(=O)Nc1ccc2c(COC(=O)CNS(=O)(=O)c3ccc(NC(C)=O)cc3)cc(=O)oc2c1,31%,9,15,-21,42%
CCCCNC(=O)CCSc1nc(-c2ccc3c(c2)OCO3)cc(C(F)(F)F)n1,.,.,.,-10,.
CN(C)c1nc(C=C(C#N)C#N)c(Cl)n1-c1ccc(F)cc1,?,24*,6,-97*,?
CC(C)[C@H](NC(=O)OC(C)(C)C)c1cc(C(=O)NC2CC2)c(N)s1,.,.,.,-2,.
COc1ccc(CC(=O)Nc2cccc(S(=O)(=O)N3CCOCC3)c2)cc1OC,-23%,.,.,-66*,?
COc1ccccc1CNC(=O)c1cc(C(=O)CC(C)C)c[nH]1,8%[0.00184 µM],-1,3,22,0%
NC(=O)c1cc(S(=O)(=O)Nc2ccccc2)cs1,7%,-2,-4,-8,27%
COc1ccc2[nH]c3c(=O)n(/N=C/[C@H]4C(C)C=C(C)CC4C)c(=O)[nH]c3c2c1 (stereo not given in full),?,-2,5,-80*,-67%
COc1ccc(NC(=O)CN(C)C(=O)CN2C(=O)C3CCCCC3C2=O)cc1 (stereo not given),21%,.,.,-5,20%
O=C(CCc1nc2ccccc2[nH]1)Nc1ccc2c(c1)OCCO2,31%,11,26,9,1µM*
O=C(Nc1ccccc1)c1ccc(=O)[nH]n1,-12%,-3,-2,-16,6%
O=c1c2ccccc2nc(COc2ccccc2)n1/N=C/c1ccco1,118%,35*,69*,14,-6%
COc1ccc(CCC(C)NC(=O)CCc2ccccc2)c(OC)c1 (stereo not given),9.3µM*,-4,-10,-40,?
Cc1ccc(C(=O)Nc2nnc(COc3ccccc3)s2)cc1,48%,-2,-9,4,?
COc1ccc(Nc2cc(C(=O)NC3CCC(C)CC3)c3ccccc3n2)cc1OC (stereo not given),.,.,.,48,.
Cc1cccc(NC(=S)NNC(=O)c2ccco2)c1,6%,23*,+,19,21%
